Reference: the supplement of paper PMC10646978
± gives the standard deviation.

Assays:
Conditions in all cases: modulator concentration 10 µM
[1] = test system: RAW-Dual (murine macrophage reporter line); test: NF-kB reporter (SEAP) activity fold change vs agonist alone; higher = enhanced NF-kB activity
In short: (§1)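 RAW-Dual murine macrophage reporter cells were seeded at 50 000 per well in 384-well plates and pre-incubated 1 hour at 37 °C with compound pin-transferred to 10 μM final. After 1 hour, a PRR agonist was added and cells incubated overnight. Supernatant NF-κB (SEAP, QUANTI-Blue, 620 nm absorbance) and IRF (Lucia luciferase, QUANTI-Luc, luminescence) signals were divided by the mean agonist-only control on the same plate to give fold change. Two replicate plates were averaged, with errors by propagation.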

[2] = test system: RAW-Dual (murine macrophage reporter line); test: IRF reporter (Lucia luciferase) activity fold change vs agonist alone; higher = enhanced IRF activity
In short: as §1

[3] = test system: RAW-Dual (murine macrophage reporter line); test: viability score (confluency relative to resting cells, overnight) (fraction); higher = more viable, active = viable (0.7 or more)
In short: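 RAW-Dual macrophages in 384-well plates were incubated overnight with compound, final concentration 10 μM. Confluency images from IncuCyte were processed in IncuCyte software into two masks covering all imaged wells. The viability score is each well's confluency relative to resting cells, and a compound met the cutoff when both masks exceeded 70% of resting cells.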

[4] = agonist: CpG ODN 1826 0.5 ug/mL

Row | SMILES | NF-kB reporter [1, 4] | NF-kB reporter ([1]; agonist: LPS 0.1 ug/mL) | NF-kB reporter ([1]; agonist: MPLA […]) | IRF reporter ([2]; agonist: 3'3'-cGAMP 10 ug/mL) | IRF reporter ([2]; agonist: LPS 0.1 ug/mL) | IRF reporter ([2]; agonist: MPLA […]) | viability score [3]
1 | O=c1oc2cc(O)ccc2c2ccccc12 | 1.05 ± 0.12 | 0.932 ± 0.085 | 1.06 ± 0.038 | 0.813 ± 0.15 | 1.06 ± 0.097 | 1.28 ± 0.17 | 0.782 (active)
2 | COc1ccc(OC)c(C2CC(c3ccc(Cl)cc3)=NN2S(C)(=O)=O)c1 (configuration not stated) | 0.853 ± 0.073 | 0.897 ± 0.09 | 1.04 ± 0.12 | 0.829 ± 0.068 | 1.15 ± 0.22 | 1.19 ± 0.43 | 0.986 (active)
3 | CCCC(CCC)C(=O)O | 1.05 ± 0.099 | 1.01 ± 0.16 | 0.99 ± 0.045 | 0.957 ± 0.079 | 0.965 ± 0.032 | 0.897 ± 0.094 | 0.992 (active)
4 | CC(C)(Oc1ccc(Cl)cc1)C(=O)Nc1cnoc1 | 1.05 ± 0.097 | 1.09 ± 0.082 | 1.08 ± 0.098 | 0.982 ± 0.037 | 1.03 ± 0.063 | 1.04 ± 0.17 | 0.979 (active)
5 | CC1CCc2c(oc3ccc(NS(=O)(=O)c4ccc(F)cc4)cc23)C1 (configuration not stated) | 0.607 ± 0.1 | 0.626 ± 0.075 | 0.918 ± 0.032 | 0.853 ± 0.035 | 0.643 ± 0.11 | 1.76 ± 0.23 | 0.144 (inactive)
6 | Cc1cc(=O)n(CC(=O)N2CCC(c3ccccc3F)S(=O)(=O)CC2)cn1 (configuration not stated) | 1.01 ± 0.06 | 1.07 ± 0.084 | 0.953 ± 0.09 | 1 ± 0.063 | 1.12 ± 0.081 | 1.04 ± 0.091 | 1 (active)
7 | O=C1CCCC2=C1C(c1ccc(C(F)(F)F)cc1)Nc1ccc(C(=O)c3ccccc3)cc1N2 (configuration not stated) | 0.885 ± 0.08 | 1.19 ± 0.068 | 0.759 ± 0.045 | 1.55 ± 0.091 | 1.36 ± 0.14 | 1.04 ± 0.12 | 0.942 (active)
8 | CCCCSc1nnc2c(n1)OC(c1cccc(C)n1)Nc1ccc(Br)cc1-2 (configuration not stated) | 0.922 ± 0.073 | 1.05 ± 0.07 | 0.97 ± 0.045 | 0.985 ± 0.14 | 1.02 ± 0.068 | 0.921 ± 0.11 | 1 (active)
9 | CCCc1cc(=O)oc2cc(OCC(=O)OC)c(Cl)cc12 | 1.1 ± 0.09 | 0.967 ± 0.13 | 1.03 ± 0.041 | 0.96 ± 0.13 | 1.04 ± 0.1 | 1.09 ± 0.18 | 0.998 (active)
10 | CCCN(CCC)C(=O)C1=Cc2ccc(-c3ccc(C(=O)N4CCCC4)cc3)cc2N=C(N)C1 | 0.432 ± 0.022 | 1.08 ± 0.17 | 1.12 ± 0.11 | 0.724 ± 0.034 | 1.29 ± 0.29 | 1.58 ± 0.49 | 0.957 (active)
11 | CC1CCc2nc(NC(=O)C3CCCN3S(C)(=O)=O)sc2C1 (configuration not stated) | 0.812 ± 0.037 | 1.03 ± 0.082 | 1.08 ± 0.057 | 0.983 ± 0.045 | 1.35 ± 0.27 | 1.44 ± 0.48 | 0.964 (active)
12 | CS(=O)(=O)c1cccc(C[C@H](NC(=O)c2c(Cl)cc3c(c2Cl)CCN(C(=O)c2ccc4ccoc4c2)C3)C(=O)O)c1 | 1.12 ± 0.17 | 1.22 ± 0.23 | 1.97 ± 1.1 | 1.07 ± 0.084 | 1.37 ± 0.41 | 1.31 ± 0.1 | 0.983 (active)
13 | Cc1ccccc1N=Nc1ccc(NC(=O)c2ccnn2C)c(C)c1 | 1.12 ± 0.21 | 1.06 ± 0.086 | 0.946 ± 0.077 | 0.98 ± 0.039 | 1.21 ± 0.15 | 1.25 ± 0.21 | 1.01 (active)
14 | COc1ccc(C(=O)NCCOc2cc(C)cc(C)c2)cc1OC | 1.48 ± 0.12 | 1 ± 0.056 | 0.827 ± 0.062 | 1.02 ± 0.045 | 1.42 ± 0.19 | 1.03 ± 0.21 | 1.01 (active)
15 | Cc1c(C)c2c(c(C)c1O)CCC(C)(C(=O)O)O2 (configuration not stated) [Prestw-530] | 1.14 ± 0.13 | 1.03 ± 0.078 | 0.98 ± 0.03 | 0.986 ± 0.042 | 0.98 ± 0.054 | 1.03 ± 0.1 | 0.998 (active)
16 | CC1CCN(C2=NC(=O)C(=Cc3cccc4ccccc34)S2)CC1 | 1.06 ± 0.087 | 0.987 ± 0.076 | 0.954 ± 0.057 | 0.963 ± 0.05 | 1.54 ± 0.23 | 1.2 ± 0.18 | 1.01 (active)
17 | NNC(=O)c1ccncc1 | 1.51 ± 0.21 | 1.33 ± 0.21 | 1.31 ± 0.14 | 0.91 ± 0.028 | 1.42 ± 0.12 | 1.11 ± 0.14 | 0.999 (active)
18 | CC(C)CN(CC(O)C(Cc1ccccc1)NC(=O)OC1COC2OCCC12)S(=O)(=O)c1ccc(N)cc1 (configuration not stated) [Prestw-1802] | 1.53 ± 0.34 | 1.52 ± 0.14 | 1.84 ± 0.15 | 0.872 ± 0.069 | 0.827 ± 0.22 | 0.953 ± 0.14 | 0.981 (active)
19 | CCCC(=O)Nc1ccc(OCC(O)CNC(C)C)c(C(C)=O)c1.Cl (configuration not stated) | 1.14 ± 0.1 | 1.03 ± 0.05 | 0.983 ± 0.022 | 0.94 ± 0.054 | 1.01 ± 0.12 | 0.864 ± 0.11 | 0.999 (active)
20 | COc1ccc(C=NNC(=O)c2ccc(CN3CCOCC3)cc2)cc1[N+](=O)[O-] | 1.01 ± 0.085 | 1.06 ± 0.089 | 0.961 ± 0.067 | 1.04 ± 0.039 | 1.47 ± 0.14 | 1.28 ± 0.11 | 0.988 (active)
21 | CC(C)(C)c1cc(C=NO)c(C(C)(C)C)s1 | 0.48 ± 0.028 | 1.03 ± 0.063 | 0.985 ± 0.061 | 0.6 ± 0.02 | 1.13 ± 0.074 | 0.746 ± 0.22 | 0.0422 (inactive)
22 | C=CCc1ccc(OCCCOc2ccccc2C(C)=O)c(OC)c1 | 1.02 ± 0.072 | 1.08 ± 0.082 | 1.19 ± 0.049 | 0.66 ± 0.026 | 0.863 ± 0.052 | 1.07 ± 0.12 | 0.99 (active)
23 | O=C(CC(c1ccccc1)c1ccccc1)Nc1ccc(CC(=O)N2CCC(O)CC2)cc1 | 1.03 ± 0.078 | 1.13 ± 0.097 | 0.907 ± 0.11 | 1.05 ± 0.062 | 1.13 ± 0.082 | 1.25 ± 0.1 | 1.01 (active)
24 | COc1cc2c3cc1Oc1cc(ccc1O)OC1c4c(cc(OC)c(O)c4Oc4ccc(cc4)CC3N(C)CC2)CCN1C (configuration not stated) | 0.191 ± 0.011 | 1.05 ± 0.064 | 1.03 ± 0.084 | 0.793 ± 0.034 | 1.47 ± 0.23 | 1.34 ± 0.13 | 0.995 (active)
25 | C=C1CCC(NS(=O)(=O)c2ccc(-c3coc(C)n3)cc2)CC1 | 1.04 ± 0.056 | 1.15 ± 0.091 | 1.14 ± 0.062 | 1.22 ± 0.062 | 1.14 ± 0.11 | 1.2 ± 0.17 | 0.834 (active)
26 | O=C1C(CCC(O)c2ccc(F)cc2)C(c2ccc(O)cc2)N1c1ccc(F)cc1 (configuration not stated) | 1.09 ± 0.085 | 0.898 ± 0.16 | 1.04 ± 0.098 | 0.942 ± 0.034 | 1.16 ± 0.2 | 1.18 ± 0.25 | 1.01 (active)
